Pf Dd2 inh = Plasmodium falciparum Dd2 growth inhibition | 120,000 compounds, 4.3% hits | Potency, µM (top dose mostly 28.9 µM), for the others: at the top dose activity, negative = inhibition, hits mostly inhibitors | P. falciparum Dd2 growth, SYBR Green, 72 h; active = well fitted inhibition curve with a large enough effect;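 also: plate controls were DMSO vehicle for no effect and reference drug for full effect; nearly all actives have a fitted effect of over 65% in size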
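Readout: SYBR Green fluorescence, 485 nm excitation, 535 nm emission, after ~16 h lysis at 37C. Before that, Dd2-infected red cells (2.5% hematocrit) grew 72 h with compound, 29 uM top final concentration.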
An asterisk follows results filed as active; i = inactive; ! = not confirmed by another sample; [ ] = remark or other dose. The sample as a whole holds a higher share of hits than the screen did. Potency is read from the fitted curve at half-maximal effect.

SMILES	Pf Dd2 inh
Cc1ccc(C)c(C(=O)N2CC[C@@H]3CN(S(C)(=O)=O)[C@@H]3C2)c1	-9%
CC(=O)N1CCC(N(Cc2ccco2)C(=O)Nc2ccc(C)c(Cl)c2)CC1	1%
CCCN(C)c1nccnc1OC1CCN(C(=O)C2CCOCC2)C1 (configuration not stated)	13%
CC(C)c1ccc(CC(=O)N2CCCc3ncc(C(=O)Nc4ccc5[nH]ccc5c4)cc32)cc1	-12%
O=C(NC1CCN(c2cn[nH]c(=O)c2)CC1)C1CCCCC1	-2%
Cn1ccnc1-c1ccc(N2CCCC(CO)(Cc3cccc(Cl)c3)C2)nn1 (configuration not stated)	5µM*
CCN(CC)c1ccc(C2C(C(N)=O)=C(C)Nc3ncnn32)cc1 (configuration not stated)	33%
COc1nc2c(cc1CNC(=O)CC1CC1)C(=O)N(CCc1ccccn1)C2	-23%
COc1ccc(OC2CN(C(=O)c3ccccn3)C2)cc1	3%[44.1 µM]
O=c1[nH]c(C2CCCN(Cc3ccc(-c4ccccc4)cc3)C2)nc2ccc(F)cc12 (configuration not stated)	8.9µM*!
CCCCNC(=O)CCc1cc2ccc(C)cc2[nH]c1=O	i
CNC(=O)c1cc(Nc2nnc(-c3ccc(O)cc3)c3ccccc23)ccc1OC	i
COc1ccc(N2C(=O)CSC23C(=O)N(CC(N)=O)c2ccccc23)cc1 (configuration not stated)	7%
Cn1cc(C(=O)N2CCC3(CC2)CN(c2ncccn2)CC3CO)cn1 (configuration not stated)	25%
O=C1CCCN1CC(=O)N1CC(Oc2ccccc2-c2nc(C3CC3)no2)C1	-20%
O=c1cc(-c2cccnc2)oc2c(-c3ccccc3F)nccc12	i
O=C(C1CC1)N1CCC2(CC1)CC(=O)N(c1ccccc1)c1ccccc1O2	-14%
O=C1CCN(Cc2ccc(F)cc2F)CCOCCN1	-18%
F[C@@H]1CN(Cc2ccc(C(F)(F)F)cc2)C[C@@H]1OCc1nc2ccccc2[nH]1	-6%[44.1 µM]
CN(C)C[C@@H]1CN(c2ccncn2)C[C@H]1NC(=O)COc1ccc(Cl)cc1	7.9µM*
COc1ccc(Cn2c(C3CCN(C(=O)c4ccc(OC)cc4)CC3)n[nH]c2=O)cc1	-23%
CNC(=O)N1CCC(OC2CCN(Cc3ccccc3)CC2)CC1	-26%
CC(=O)Nc1cccc(C(=O)N2CCC(n3cc(-c4nc(-c5ccccc5)no4)nn3)C2)c1 (configuration not stated)	4.5µM*
Cc1ccc(-c2onc(C)c2C)cc1S(=O)(=O)NC1CCCCC1	24%
Cc1ccccc1NC(=O)CN1C(=O)NC2(CCC(C)CC2)C1=O (configuration not stated)	-5%
SMILES	Pf Dd2 inh
COc1ccc(CCn2nc3n(c2=O)CCN(Cc2ccccc2C)C3=O)cc1	-7%
Cc1ccncc1C(=O)N1CCC(c2noc(-c3cnccn3)n2)C1 (configuration not stated)	39%[5.79 µM]
COC(=O)[C@@H]1Cc2ncn(Cc3ccc(OC)cc3)c2CN1C(=O)c1ccc(C#N)cc1	i
COc1cccc(C(=O)Nc2nc3nc(-c4ccccc4)cc(=O)n3[nH]2)c1	21%
COc1ccc(N2CCN(C(=O)CSc3n[nH]c(-c4ccccc4)n3)CC2)cc1	6%
CC(C)C[C@H](N)C(=O)N1CCC2(CC1)Nc1ccccc1NC2=O	-4%
CN1CCC(CNc2nccc(C3(c4ccccc4Cl)CCNCC3)n2)C1 (configuration not stated)	-7%
O=C(N[C@H]1CCN2C(=O)c3cc(-c4ccc5c(c4)OCO5)ccc3NC(=O)[C@H]12)c1cccs1	i
CC(C)C(=O)N1CCC2(CN[S+](=O)([O-])c3cnccc3O2)C1 (configuration not stated)	4%
O=C1CCCCC(C(=O)NCc2cc(F)ccc2F)N1 (configuration not stated)	29%
Cc1ccc(-c2nnc(Nc3ccc(O)cc3)c3ccccc23)cc1S(=O)(=O)N1CCOCC1	8.9µM*
CC(=O)Nc1ccc(CN2CCC3CC(=O)NCCC3C2)cc1 (configuration not stated)	18%
Cc1cn2nc(C(=O)NCc3ccccc3Cl)cc2c(N2CCCC2)n1	8.9µM*
Cc1ccccc1C(=O)N1CCC(c2nc3ccccc3s2)CC1	1.3µM*
COc1ccc(Nc2c(-c3ccc(N4CCOCC4)cc3)nc3ncccn23)cc1OC	-19%
CSCCC(=O)N1CCC2(CC1)CC(c1ccccc1)C(=O)N2C (configuration not stated)	-7%
COCCN1CCNc2nc(COc3ccc(Oc4ccccc4)cc3)n(Cc3ccccc3)c2C1=O	-9%
O=C(CCCCCn1c(=O)[nH]c2ccccc2c1=O)NCc1ccccc1	10µM*
COc1cccc(CNCC2(COc3ccccc3)C[C@@H](O)[C@@H](O)C2)c1 (some centres not stated)	4µM*
Cc1cc(OCC(O)CN2CCN(c3cccc(Cl)c3)CC2)ccc1Cl (configuration not stated)	-5%
Cc1cc(C(=O)N2CCC3(CC2)CC(N2CCN(CC(C)C)CC2)CCO3)n[nH]1 (configuration not stated)	22%
Cn1nc(C(=O)N2CCc3nn(CC4CC4)c(=O)n3CC2)c2ccccc21	18%
O=C1NC(=NC2CCCCC2)C2(CCCN(Cc3ccccc3)C2)N1c1cc(F)cc(F)c1 (configuration not stated)	7.1µM*
CN(Cc1cccnc1)Cc1cccn1C	-18%[44.1 µM]
CN(Cc1ccccc1)C(=O)C[C@@H]1O[C@H](CNC(=O)c2ccno2)[C@@H](O)[C@H]1O	-13%[44.1 µM]
SMILES	Pf Dd2 inh
Cc1nc2cc(CNC(=O)CN3C(=O)CN(C)C3=O)ccc2n1C	23%
Cc1cc(C)n(-c2nnc(Nc3cc(Cl)ccc3C)c3ccccc23)n1	61%
O=C(NC1CCCN(c2nc3ncccc3o2)C1)c1ccccc1 (configuration not stated)	i
COc1cccc(CCC(=O)N2CCC(c3n[nH]c(=O)n3Cc3ccc(F)cc3)CC2)c1	-24%
CCN(CC)C(=O)CSc1nc(-c2ccc(C)cc2)nc2c1Cc1c(CO)cnc(C)c1O2	10µM*
Cc1ccc(C)c(NS(=O)(=O)c2ccc3c(c2)n(C)c(=O)n3C)c1	15%
COCCN1CC(CO)C2(CCN(C(=O)CC3CCN(C(C)=O)CC3)CC2)C1 (configuration not stated)	-1%
COc1ccccc1NC(=O)CSC1=Nc2ccccc2C2=NC(CC(=O)NCc3ccccc3)C(=O)N12 (configuration not stated)	97%
O=[S+]1([O-])NCC2(CCN(Cc3cccnc3)CC2)Nc2ccccc21	28%
Cc1ccc(-n2nc(C(=O)N3CCN(c4cc(Cl)ccc4C)CC3)c(=O)n(C)c2=O)cc1	10µM*
O=C(Cn1nc2c(cc1=O)CCCCC2)Nc1cccc(Cl)c1	-17%
O=C1NC(=NC2CCCC2)C2(CCN(Cc3ccc(F)cc3)C2)N1c1cc(F)cc(F)c1 (configuration not stated)	2µM*
CN(CCc1nc2ccc(Cl)cc2[nH]1)c1cc(C2CC(O)C2)nc(N)n1 (configuration not stated)	i
O=C(C1COc2ccccc2O1)N(Cc1cccnc1)c1nc2ccc(F)cc2s1 (configuration not stated)	i
CCC(=O)N1CCN(c2nc3c(s2)CC(C(=O)Nc2ccc(F)cc2F)CC3)CC1 (configuration not stated)	5µM*
COc1cccc(NC(=O)N2CCCC(Cn3c(C)nc4cccnc43)C2)c1 (configuration not stated)	i
O=C(NCc1ccccc1)c1c(OCC2CC2)cc(=O)n2c1CCOCC2	8%
CCc1cccc(-n2nnnc2N2CCN(C(=O)Nc3ccc(C)c(Br)c3)CC2)c1	-17%
